Results published in PubChem BioAssay (NCATS).
Records with an inconclusive call do not appear. Calls of active or inactive are those of the source. Calls come from the whole dose curve; as a rule, active = well fitted curve in the direction sought with a large enough effect in the repeat runs; inconclusive = weak or mixed curves; inactive = no such curve, though single readings can be large; an effect the other way counts as inactive or inconclusive.

Legend:
[1] = molecular target: Cytochrome P450 2D6 (Homo sapiens) (UniProt P10635); assay: Cytochrome P450 family 2 subfamily D member 6 (CYP2D6) small molecule antagonists: luciferase biochemical (cell-free) qHTS assay (AID 1645840); note: nearly all actives have a fitted effect of over 55% in size; note: potency is the fitted concentration of half-maximal effect
How it was run: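 P450-Glo CYP2D6 system: proluciferin substrate converted by enzyme to luciferin, read by luminescence proportional to activity. Enzyme-substrate mix with compound 10 min at room temperature, then NADPH regeneration 1 h before detection reagent.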

[2] = molecular target: Cytochrome P450 2C9 (Homo sapiens) (UniProt P11712); assay: Cytochrome P450 family 2 subfamily C member 9 (CYP2C9) small molecule antagonists: luciferase biochemical (cell-free) qHTS assay (AID 1645842); note: nearly all actives have a fitted effect of over 55% in size; note: potency is the fitted concentration of half-maximal effect
How it was run: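 P450-Glo CYP2C9 system: proluciferin substrate with enzyme in mix containing 0.4% BSA, 10 min at room temperature, then NADPH regeneration solution added and incubated 1 h at 37C. Detection reagent stopped reaction; luminescence read after 20 min as RLU.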

[3] = molecular target: Cytochrome P450 3A4 (Homo sapiens) (UniProt P08684); assay: Cytochrome P450 family 3 subfamily A member 4 (CYP3A4) small molecule antagonists: luciferase qHTS assay (AID 1645841); note: nearly all actives have a fitted effect of over 45% in size
How it was run: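 Luminescent CYP3A4 activity readout: compounds plus enzyme-substrate mix 10 min at room temperature, reaction started with NADPH regenerating system for 1 h, stopped with detection reagent, read after 20 min. Ketoconazole served as control.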

Cytochrome P450 2C9 (Homo sapiens), sequence (P11712 whole entry, looked up): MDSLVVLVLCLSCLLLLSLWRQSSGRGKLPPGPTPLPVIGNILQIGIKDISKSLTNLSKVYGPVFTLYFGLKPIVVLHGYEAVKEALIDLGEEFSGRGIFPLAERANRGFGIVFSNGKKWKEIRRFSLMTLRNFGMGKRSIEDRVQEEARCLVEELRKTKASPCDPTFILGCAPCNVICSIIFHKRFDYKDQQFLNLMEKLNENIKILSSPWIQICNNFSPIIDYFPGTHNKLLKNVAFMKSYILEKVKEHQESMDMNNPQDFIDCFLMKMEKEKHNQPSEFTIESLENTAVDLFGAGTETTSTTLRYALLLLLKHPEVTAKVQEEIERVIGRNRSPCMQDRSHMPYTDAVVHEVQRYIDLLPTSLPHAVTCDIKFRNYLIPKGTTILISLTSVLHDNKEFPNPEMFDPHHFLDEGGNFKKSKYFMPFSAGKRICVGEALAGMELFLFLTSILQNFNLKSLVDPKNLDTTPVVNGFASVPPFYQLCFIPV
Cytochrome P450 2D6 (Homo sapiens), sequence (P10635 whole entry, looked up): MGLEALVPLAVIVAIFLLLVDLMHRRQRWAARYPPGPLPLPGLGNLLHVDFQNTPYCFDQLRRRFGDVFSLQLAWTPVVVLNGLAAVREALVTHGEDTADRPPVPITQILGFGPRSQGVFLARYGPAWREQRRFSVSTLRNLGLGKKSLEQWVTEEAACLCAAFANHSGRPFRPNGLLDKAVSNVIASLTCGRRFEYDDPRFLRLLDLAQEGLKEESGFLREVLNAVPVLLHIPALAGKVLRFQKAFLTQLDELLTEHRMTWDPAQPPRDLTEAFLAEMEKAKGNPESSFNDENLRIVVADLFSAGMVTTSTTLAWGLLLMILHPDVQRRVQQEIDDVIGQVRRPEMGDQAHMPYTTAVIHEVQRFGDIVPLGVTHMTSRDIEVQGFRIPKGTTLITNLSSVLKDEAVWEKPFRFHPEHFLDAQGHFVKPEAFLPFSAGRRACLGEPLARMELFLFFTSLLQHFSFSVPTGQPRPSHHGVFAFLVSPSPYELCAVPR
Cytochrome P450 3A4 (Homo sapiens), sequence (P08684 whole entry, looked up): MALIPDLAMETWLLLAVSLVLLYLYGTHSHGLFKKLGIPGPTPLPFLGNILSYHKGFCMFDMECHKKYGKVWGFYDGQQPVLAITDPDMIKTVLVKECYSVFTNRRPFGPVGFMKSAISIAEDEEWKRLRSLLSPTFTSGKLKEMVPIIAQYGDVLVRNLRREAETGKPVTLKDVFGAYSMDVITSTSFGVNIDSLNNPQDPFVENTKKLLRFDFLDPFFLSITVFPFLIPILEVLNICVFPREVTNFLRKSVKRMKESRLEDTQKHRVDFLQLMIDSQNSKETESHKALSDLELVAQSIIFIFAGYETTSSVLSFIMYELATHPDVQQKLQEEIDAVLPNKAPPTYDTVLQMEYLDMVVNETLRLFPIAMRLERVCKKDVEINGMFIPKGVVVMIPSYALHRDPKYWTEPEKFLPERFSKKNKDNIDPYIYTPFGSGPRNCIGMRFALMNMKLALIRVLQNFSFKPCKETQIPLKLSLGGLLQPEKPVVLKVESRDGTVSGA

Structure (SMILES)	Potency [1]	Potency [2]	Potency [3]
O=C(Nc1cccc(Cl)c1)Nc1ccccc1OCc1cc(=O)n2ccccc2n1	inactive	–	–
COC(=O)c1ccc(C2C=C(c3ccc(Cl)cc3)Nc3nc4ccccc4n32)cc1 (centres undefined)	3.38 µM (active)	2.68 µM (active)	–
Cc1ccc(C)c(NC(=O)Cn2cc(C(=O)c3ccco3)c3ccccc32)c1	0.425 µM (active)	inactive	–
Cc1ccc(Nc2nc3nonc3nc2Nc2cccc(C(F)(F)F)c2)cc1Cl	9.52 µM (active)	5.35 µM (active)	inactive
C[S+](=O)([O-])Nc1ccc(-c2ccc3nc(-c4ccc(OC(F)(F)F)cc4)[nH]c3c2)cc1	inactive	–	inactive
CCOc1ccc(NC(=O)Cn2cc(C(=O)c3cccs3)c3ccccc32)cc1	inactive	1.69 µM (active)	–
CCOC(=O)c1ccc(N2C(=O)c3n[nH]c(-c4ccco4)c3C2c2ccc(C)cc2)cc1 (centres undefined)	inactive	2.39 µM (active)	–
COc1ccc(CN(C2CCCCC2)[S+](=O)([O-])c2ccc(C)cc2)cc1OC	inactive	3.79 µM (active)	–
COc1ccc(Cn2c(CCC(=O)Nc3cccc(OC)c3)nc3cccnc32)cc1	2.68 µM (active)	4.77 µM (active)	–
CCOC(=O)C1=C(O)c2ccccc2S(=O)(=O)N1C	inactive	inactive	–
COCCn1c(SCC(=O)Nc2ccc(F)c(Cl)c2)nc2c(oc3ccccc32)c1=O	2.39 µM (active)	0.952 µM (active)	–
COC(=O)c1cnc(N2CCN(c3ccc(OC)cc3)CC2)c2ccccc12	inactive	2.13 µM (active)	–
Nc1ccn(C2O[C@H](CO)[C@@H](O)[C@@H]2O)c(=O)n1 (some centres undefined)	inactive	inactive	–
Cc1ccc(NC(=O)Cn2c(=O)n(CCC(=O)N3CCc4ccccc4C3)c(=O)c3ccccc32)c(C)c1	inactive	0.338 µM (active)	–
CCc1ccc(-c2nc(CSCC(=O)NCc3ccc(C)cc3)c(C)o2)cc1	15.1 µM (active)	2.68 µM (active)	–
COc1ccc(NC(=O)C2=C(C)Nc3nc(SCc4ccccc4C)nn3C2c2cc(OC)c(O)c(OC)c2)cc1 (centres undefined)	inactive	inactive	–
COc1ccc(-n2nc3c(N4CCCC(C(=O)NCc5cccc(F)c5)C4)nnc(C)c3c2C)cc1 (centres undefined)	1.69 µM (active)	8.49 µM (active)	–
Cc1ccc(Cn2c(CN3CCC(C(=O)NCCc4ccccc4)CC3)cc3ccccc32)cc1	0.0477 µM (active)	2.13 µM (active)	–
COc1cccc(C(=O)NC(c2ccc(Cl)cc2)c2cc(Cl)c3cccnc3c2O)c1 (centres undefined)	inactive	23.9 µM (active)	–
Cc1ccc(Cn2ccnc2SCC(=O)Nc2nc3ccccc3s2)cc1	10.7 µM (active)	8.49 µM (active)	–
Cc1cccn2c(=O)c3cc(C#N)c(=O)n(-c4nnc(SCc5ccc(Cl)cc5)s4)c3nc12	inactive	6.01 µM (active)	–
Cc1nc2c3ccccc3nc(NNC(=O)CCC(=O)N3CCN(c4ccc(F)cc4)CC3)n2n1	inactive	3.79 µM (active)	–
